# Source: PubChem BioAssay
# Only some compounds are listed: those with a hit (about 19% of all), similar ones and a draw of the others.
# KB-3-1 tox = kills parental KB-3-1 adenocarcinoma cells; KB-3-1 viability, CellTiter-Glo ATP luminescence, 72 h; Potency, µM (highest dose often 46.1 µM), usual class: cytotoxic; 1.4% of 400,000 active; AID 1347075; further: nearly all actives have a fitted effect of over 60% in size
#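 Multi-concentration cytotoxicity screen in KB-3-1 cells grown in DMEM lacking phenol red with 10% FBS. After 72 h at 37 °C with compound, ATP-dependent luminescence was recorded.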
# TDP1 cell noCPT = qHTS for Inhibitors of human tyrosyl-DNA phosphodiesterase 1 (TDP1): qHTS in cells in absence of CPT. Potency, µM (top dose mostly 46.2 µM), for the others: top-dose activity change, negative = growth inhibition, most hits filed as inhibitors. AID 686978, 2013. 15% of 420,000 active. DT40 Tdp1-/- hTDP1 cells, no CPT, ATP luminescence, 48 h; further: nearly all actives have a fitted effect of over 55% in size
#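 Chicken DT40 Tdp1-/- cells stably complemented with human TDP1 were seeded at 400 cells/well with DMSO in place of 20 nM camptothecin. After compound pinning, cells grew at least 48 hr at 37 °C; viability read by CellTiter-Glo luminescence.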
# KB-V1 MDR tox = KB-V1 MDR subline cytotoxicity | 3.4% of 400,000 active | KB-V1 MDR cells viability, CellTiter-Glo, 72 h | AID 1347076 | Potency, µM (titrated, usually from 46.1 µM), usual class: cytotoxic; further: nearly all actives have a fitted effect of over 60% in size
#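 Cytotoxicity via CellTiter-Glo luminescence after 72 h compound exposure at 37 degrees C. Cells: drug-selected KB-V1 line, DMEM phenol-red free plus 10% FBS. Compounds tested at multiple concentrations; normalized data fitted to concentration-effect curves.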
# HT1080-NT tox = kills 2HG-producing HT-1080-NT fibrosarcoma cells. Potency, µM (highest dose often 46.1 µM), for the others: at the highest dose activity, negative = less viability, most hits filed as cytotoxic. HT-1080-NT fibrosarcoma viability, CellTiter-Glo ATP luminescence, 48 h. 1.6% of 360,000 active;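 further: NT is the 2HG producing partner of a matched IDH1 knockdown line; 0% = DMSO-treated cells and -100% = media-only wells without cells; nearly all actives have a fitted effect of over 55% in size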
#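 Luminescent CellTiter-Glo readout after 48 hours of compound exposure at 37 degrees C defined viability of HT-1080-NT cells. Activity was normalized to DMSO wells and cell-free media wells; concentration-response curves were fitted and assigned curve classes.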
# TDP1 cell CPT = DT40-hTDP1 cell growth loss with CPT; chicken DT40 Tdp1-/-;hTDP1 cells + 20 nM CPT, ATP luminescence, 48 h; Potency, µM (top dose mostly 46.2 µM), inactives show at the top dose activity change, negative = growth inhibition, actives largely listed as inhibitors; 12% of 420,000 active; AID 686979; further: nearly all actives have a fitted effect of over 55% in size
#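 Cell growth measured by CellTiter-Glo luminescence after a minimum 48 h, 37 C compound exposure with 20 nM CPT in Tdp1-knockout DT40 cells stably expressing hTDP1, seeded 400/well; qHTS titration format.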
# HT1080 IDH1KD tx = kills HT-1080 cells with IDH1 knockdown; HT-1080 IDH1 knockdown viability, ATP luminescence, 48 h; Potency, µM (titrated, usually from 46.1 µM), without a hit: at the highest dose activity, negative = toxicity, actives largely listed as cytotoxic; AID 686971; 2% of 360,000 active;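 further: 0% = DMSO wells and -100% = cell-free medium wells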
#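 Knockdown cells (IDH1KD HT-1080) received compounds 2 h after plating at 750 cells/well and were kept 48 h at 37 °C in 5% FBS RPMI. A CellTiter-Glo luminescence read gave % activity for curve fitting.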
# * hit, by the source's call; i = inactive; ? = inconclusive; · = no result given; [ ] = another dose, or the depositor's remark. The call rests on the fitted dose curve; in most records, active means well fitted curve in the direction sought with a large enough effect; inconclusive means small, poorly fitted or top-dose-only effect, or another doubt; inactive means no such curve, though single readings can be large; an effect the other way counts as inactive or inconclusive. Unless noted, on the % scale 0 is the no-effect control and ±100 the full control effect; potency means the concentration at half of the fitted maximal effect.
SMILES,KB-3-1 tox,TDP1 cell noCPT,KB-V1 MDR tox,HT1080-NT tox,TDP1 cell CPT,HT1080 IDH1KD tx
CN1CCN(S(=O)(=O)c2ccc(N3CCN(S(=O)(=O)/C=C/c4ccccc4)CC3)nc2)CC1,i,?,i,-20.7%,18.4µM*,-12.4%
COc1ccc(OC)c(N/C(N)=N/c2nc(C)cc(C)n2)c1,i,18.4µM*,i,4.8%,?,6.0%
Cc1cc(NS(C)(=O)=O)c(=O)n(Cc2cccc(C(F)(F)F)c2)c1,i,-19.1%,i,0.1%,-19.3%,1.9%
CN(CC(=O)Nc1cc(S(=O)(=O)N2CCCCCC2)ccc1Cl)Cc1ccc2c(c1)OCO2,?,?,i,-1.2%,16.4µM*,-18.7%
Cc1nc(NC(=O)COC(=O)C2CC3CCCC(C2)C3=O)c(Cl)cc1Cl (configuration not stated),i,0.6%,i,-1.5%,-19.8%,20.7%
COc1ccccc1-c1nc2cc3ccccc3cc2nc1-c1ccccc1OC,i,?,i,8.9%,?,-1.4%
O=C(Nc1nc2ccc(Cl)cc2s1)[C@@H]1CCCN1C(=O)c1cccs1,i,-7.4%,i,-11.3%,-13.7%,-0.2%
CCCCN1C(=N)N([C@@H](C)CN2CCC[C@H]2CN2C(N)=NC[C@@H]2Cc2ccccc2)C[C@H]1[C@H](C)CC,i,?,i,?,?,6.1%
CN(c1ccccc1)c1cc(Br)nc(Br)c1,?,?,20.6µM*,-26.3%,5.8%,-20.3%
CCN(CC(=O)N1CCN(Cc2ccccc2)CC1)S(=O)(=O)c1ccc(C)cc1,i,?,?,3.8%,?,9.8%
Cc1ccc(-c2nnc(N3CCOCC3)c3ccccc23)cc1S(=O)(=O)N(C)C,i,-12.7%,i,20.9%,-23.9%,17.3%
Cc1ccc(S(=O)(=O)N2CCOCC2)cc1C(=O)OCC(=O)NC1CCCC(C)C1C (configuration not stated),?,4.61µM*,?,-2.8%[9.24 µM],14.6µM*,-12.4%
COCCCNc1ccn2nc(-c3cc(OC)c(OC)c(OC)c3)cc2n1,i,?,i,-5.1%,?,21.9%
CC(=O)c1ccccc1OCCCN1CCCCC1,i,-18.8%,i,0.0%,-2.5%,-0.3%
O=C(Nc1ccncc1)Nc1ccc(Br)cc1Cl,i,?,i,-4.7%,20.6µM*,-19.4%
Cn1ccc2c(-c3ccc(F)cc3)cc3c(c21)C1CCC3C1 (configuration not stated),i,?,i,-0.1%,-25.5%,-4.7%
CCOC(=O)N1CCN(c2c(N3CC=C(c4ccccc4)CC3)c(=O)c2=O)CC1,i,16.4µM*,i,-0.2%,20.6µM*,-15.2%
COc1ccc2oc(-c3ccc(NC(=O)c4ccc(N5CCOCC5)c([N+](=O)[O-])c4)cc3)nc2c1,i,2.06µM*,?,3.5%,?,6.2%
Nc1nc2c(ncn2[C@@H]2O[C@H](CNCc3ccc(Oc4cc(-n5cccn5)ncn4)cc3)[C@@H](O)[C@H]2O)c(=O)[nH]1,i,18.0%,i,20.0%,-0.7%,24.5%
COC(=O)C1CCN(C(=O)c2cc(-c3ccco3)nc3ccccc23)CC1,i,?,i,-3.4%,-25.3%,-4.1%
O=C(Nc1ccc(Oc2cccnc2)cc1)C1CCN(Cc2cc(Cl)ccc2O)CC1,16.4µM*,13µM*,?,?,8.2µM*,?
O=C1O[C@@H](c2ccccc2)C[C@@H](O)C(=O)CCCCc2ccccc21,i,?,i,-0.1%,?,3.7%
CC(C)(C)C(=O)Cn1ncc(Cl)c(Cl)c1=O,i,10.3µM*,?,13µM*,16.4µM*,?
O=S(=O)(Nc1ccc(-c2ccc(N3CCCC3)nn2)cc1)c1ccc(Cl)cc1,i,?,i,·,14.6µM*,·
Cn1c(=O)c2c(nc(OC3CCCC3)n2C)n(C)c1=O,i,-0.3%,i,0.5%,6.5%,-2.6%
SMILES,KB-3-1 tox,TDP1 cell noCPT,KB-V1 MDR tox,HT1080-NT tox,TDP1 cell CPT,HT1080 IDH1KD tx
C=CCn1c2ccccc2c2nnc(SCC(N)=O)nc21,i,6.8%,i,-5.8%,-9.3%,-11.5%
Cc1sc2ncnc(NCCCO)c2c1C,i,?,i,-13.7%,5.4%,-1.0%
CCOC(=O)CNC(=O)N1C[C@H]2CON(C)[C@H]2C[C@H]1c1ccccc1Br,i,-1.7%,i,4.1%,5.9%,12.2%
COc1ccc(N(C(=O)CNC(=O)c2ccco2)C(C(=O)NC2CCCC2)c2ccco2)cc1 (configuration not stated),i,-6.4%,i,-2.8%,2.1%,3.7%
CCCN1CCN(C(=O)Nc2ccc(C(=O)OCC)cc2)CC1,i,-10.4%,?,6.2%,9.3%,1.7%
CC1(C)CC(N=Cc2c(O)n(Cc3ccc4c(c3)OCO4)c(=O)c3ccccc23)CC(C)(C)N1,i,7.31µM*,i,18.4µM*,6.51µM*,7.31µM*
O=C(Nc1ccc2oc(-c3cccnc3)nc2c1)c1cc2ccccc2o1,i,-27.9%,i,16.7%,?,10.5%
O=c1cc(CN2CCCC2)c2c(ccc3ccccc32)o1,i,-4.5%,i,13.9%,-3.1%,11.1%
O=C(CN1CCC(NC(=O)c2ccc(F)cc2)CC1)NCc1ccccc1F,i,16.3%,11.6µM*,2.6%,-3.5%,9.6%
COc1ccc(C(CNC(=O)c2ccc(OCc3c(C)noc3C)cc2)N2CCCC2)cc1 (configuration not stated),?,17.5%,1.46µM*,1.8%,7.6%,1.8%
Cc1ccc(O)c(N=NC2=C(O)CC(C)(C)CC2=O)c1,?,8.2µM*,?,-20.7%,14.6µM*,?
NC(=O)C1CCN(c2ncnc3c(-c4ccccc4)nsc23)CC1,i,-4.3%,i,-9.6%,-3.0%,-13.3%
CCOc1ccc(S(=O)(=O)Nc2cccc(-c3ccc(OCC)nn3)c2)cc1,i,16.4µM*,i,·,11.6µM*,·
O=C(Cc1ccc(Cl)cc1)NC1CC(=O)N(c2ccc3c(c2)OCCO3)C1 (configuration not stated),i,-18.6%,i,·,-17.0%,·
O=C(Nc1cccc(NC(=O)c2cncc(Br)c2)c1)c1cncc(Br)c1,i,4.61µM*,?,?,11.6µM*,?
